This is an account of results in PubChem BioAssay AID720504 (National Center for Advancing Translational Sciences (NCATS), 2013).

Each structure is given as a SMILES string. Screen size: about 360,000 compounds; about 10,000 (2.8%) were called active. Another 4% or so got no clear call; they are omitted. Calls come from the whole dose curve; as a rule, active = well fitted inhibition curve with a large enough effect; inconclusive = small, poorly fitted or top-dose-only effect; inactive = flat fitted curve, though single readings scatter. Only a selection was taken, and actives are over-represented in it overall.
% is set by controls: 0 for no effect and ±100 for the full control effect; potency is the fitted concentration of half-maximal effect.

Serine/threonine-protein kinase PLK1 (Homo sapiens), sequence (P53350 whole entry, looked up, the tested form may be a part): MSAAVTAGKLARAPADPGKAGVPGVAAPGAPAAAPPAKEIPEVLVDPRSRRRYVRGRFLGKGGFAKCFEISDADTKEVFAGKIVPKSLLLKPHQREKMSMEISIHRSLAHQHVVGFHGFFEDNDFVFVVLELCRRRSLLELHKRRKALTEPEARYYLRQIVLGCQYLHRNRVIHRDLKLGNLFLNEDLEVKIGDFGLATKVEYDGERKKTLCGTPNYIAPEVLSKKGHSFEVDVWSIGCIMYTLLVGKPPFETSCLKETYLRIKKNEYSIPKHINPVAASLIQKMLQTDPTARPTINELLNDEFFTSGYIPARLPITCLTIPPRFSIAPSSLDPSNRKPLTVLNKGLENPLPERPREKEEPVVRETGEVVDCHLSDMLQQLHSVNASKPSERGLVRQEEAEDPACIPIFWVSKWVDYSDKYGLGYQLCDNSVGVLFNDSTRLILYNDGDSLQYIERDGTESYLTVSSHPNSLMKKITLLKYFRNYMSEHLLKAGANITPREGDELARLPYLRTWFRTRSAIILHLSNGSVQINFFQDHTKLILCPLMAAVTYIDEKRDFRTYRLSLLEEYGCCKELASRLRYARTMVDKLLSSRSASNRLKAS

The assay concerns the target Serine/threonine-protein kinase PLK1 (Homo sapiens) (UniProt P53350). The experiment in a line: qHTS for Inhibitors of PLK1-PDB (polo-like kinase 1 - polo-box domain): Primary Screen. For max response, negative = inhibition: series mostly up to about 57 µM. Note: nearly all actives have a fitted effect of over 65% in size. Conditions: Plk1 PBD binding of FITC phosphopeptide, fluorescence polarization. On the technique in general: In qHTS, concentration-response curves come from the screen itself.
Regarding `Cc1ccc(F)c(S(=O)(=O)NC(=O)C2(C)CCN2C(=O)CCc2cccs2)c1` (stereo not given), the max response, negative = inhibition was -3.35% (inactive). `CCCNC(=O)C1(C)CCN(C(=O)c2cc(F)ccc2C)C1` (stereo not given): the max response, negative = inhibition was -7.98% (inactive). As for `Brc1ccc2nc(-c3ccccc3)c(Cc3ccccc3)n2c1`, the max response, negative = inhibition was -6.3% (inactive). On to `Cc1ccccc1OC(=O)Cn1c(C(F)(F)F)nc2ccccc21`, for which the Potency is 15 µM (active). For `CCCCN1C(=O)C(CC(=O)NC(c2ccccc2)c2ccccc2)CC(C(=O)N2CCOCC2)=C1C` (stereo not given), the max response, negative = inhibition is -4.16% (inactive). For `COc1ccc2c(c1)CCCO[C@]21O[C@H](CCO)C[C@H](O)[C@H]1O`, the max response, negative = inhibition is -7.9% (inactive).

For the molecule `CCN(C(=O)Nc1cccc2ccccc12)c1ccccc1`, the max response, negative = inhibition was -4% (inactive).

As to `NC(c1csc(NC(=O)Nc2cccc(C(F)(F)F)c2)n1)C1CCCCC1` (stereo not given), the max response, negative = inhibition was -5.95% (inactive). Same read-out and setting: the same measure for `CCOC(=O)c1c(Cc2ccc(Cl)cc2)c[nH]c1C`: -3.47% (inactive); for `CCOC(=O)N(C)c1c(CC)nc2c(OCc3ccccc3C(=O)OC)cccn12`: -14.2% (inactive); for `Cc1ccc(C(=O)N(CN2CCCC2=O)c2ccc(F)cc2)cc1`: -5.15% (inactive). Turning to `O=C(CCc1ccccc1)Nc1nn[nH]n1`, the Potency is 26.7 µM (active).

Turning to `O=C(N=C1SC2CS(=O)(=O)CC2N1Cc1ccccc1)c1ccccc1` (stereo not given), the max response, negative = inhibition is -10.4% (inactive).

With `O=C(N[C@H]1CC[C@H](CC(=O)N2CCCCC2)O[C@@H]1CO)c1cccc(F)c1`, the max response, negative = inhibition was 6.09% (inactive). The same measure, in the same setting: next, `N#Cc1ccc(-c2nc3c(Cl)cc(C(F)(F)F)cn3c2Cc2ccccc2C(F)(F)F)cc1`: 1.56% (inactive). With `O=C(O)C(=Cc1ccc([N+](=O)[O-])cc1)CCc1ccccc1`, the max response, negative = inhibition was -6.74% (inactive). For `CCCCN1CC(C)(C)[C@H](CC(=O)Nc2ccc(Br)cc2)C1=O`, the max response, negative = inhibition was 2.01% (inactive). Consider `Cc1sc2ccccc2c1CNC[C@H]1O[C@@H](n2ccc(=O)[nH]c2=O)[C@H](O)[C@@H]1O`, for which the max response, negative = inhibition is 2.69% (inactive). For the molecule `CN(CCO)C(=O)c1nc[nH]c1C(=O)N(C)Cc1ccccc1`, the max response, negative = inhibition was -6.79% (inactive). Take `Cc1ccc([C@H]2N[C@]3(CCCN(Cc4ccccc4)C3=O)[C@H]3C(=O)N(Cc4ccccc4)C(=O)[C@@H]23)cc1`: the max response, negative = inhibition was 5.77% (inactive).

Consider `O=C(CCC1CCCN(C(=O)c2ccc(F)c(F)c2)C1)N1CCN(c2ccccn2)CC1` (stereo not given), for which the max response, negative = inhibition was -12.1% (inactive). Regarding `COc1cccc(NC(=O)Cn2cnc3sc(C)c(S(=O)(=O)N4CCN(C)CC4)c3c2=O)c1`, the Potency was 8.44 µM (active).

As to `CCc1ccc(/C=N/NC(=O)c2ccc(OC3CCCC3)cc2)s1`, the Potency was 11.9 µM (active). With `O=C(Cc1ccc(Br)cc1)N1CCN(c2ccccn2)CC1`, the Potency was 29.9 µM (active). `Cc1cn(C2OC[C@@H](O)[C@@H]2CO)c(=O)[nH]c1=O` (stereo not given in full): the max response, negative = inhibition was -5.18% (inactive). For the molecule `COCCNC(=O)c1cc2c(Br)ccc(Br)c2nc1N`, the max response, negative = inhibition was -4.02% (inactive). With `CN[C@H]1C[C@H]2c3cc(Oc4ccccc4C)ccc3CCN2C(=O)[C@H]1[C@H](C)O`, the max response, negative = inhibition is 0.731% (inactive). Take `Cc1cc(C(=O)COC(=O)C2CC2)c(C)n1-c1ccc(F)cc1`: the max response, negative = inhibition is 3.31% (inactive). On to `COCCNc1ncnc2c1ncn2[C@H]1CN(Cc2ccc(OC)cc2)C[C@@H](CO)O1`, for which the max response, negative = inhibition was 5.71% (inactive).

Consider `c1ccc2c(c1)nnn2-c1ccncc1`, for which the max response, negative = inhibition is -7.91% (inactive).

On to `CCc1noc(C)c1C(=O)OCC(=O)c1ccc(NC(=O)CC(C)C)cc1`, for which the max response, negative = inhibition is -8.24% (inactive).

With `CC1(C(=O)NS(=O)(=O)Cc2cccc(Cl)c2)CCN1C(=O)Cc1ccccc1` (stereo not given), the max response, negative = inhibition is 0.171% (inactive). Regarding `NCCCCC(C(=O)O)N(C(=O)OCc1ccccc1)C(=O)OCc1ccccc1` (stereo not given), the max response, negative = inhibition is -19.2% (inactive). In the case of `CC1CCN(C(=S)NC(=O)c2ccccc2Br)CC1`, the max response, negative = inhibition was -2.34% (inactive).

With `COc1ccc(CNC(=O)C2CCN(S(C)(=O)=O)CC2)cc1`, the Potency was 21.2 µM (active). On to `O=C(NNC(=O)c1ccccc1[N+](=O)[O-])Nc1ccccc1C(F)(F)F`, for which the max response, negative = inhibition is -9.97% (inactive). As for `CCCNC(=O)C1(C)CCN1C(=O)Cc1ccc(-c2ccccc2)cc1` (stereo not given), the max response, negative = inhibition was -9.86% (inactive). The same measure, in the same setting: next, `C=CCn1c(SCCOc2ccc(OC)cc2)nnc1C(NC(=O)c1ccc(OC)cc1)C(C)C` (stereo not given): -13.7% (inactive); `O=C(c1cc(S(=O)(=O)N2CCOCC2)ccc1Cl)N1CCOCC1`: -9.46% (inactive); `COc1cc(CNc2ncnc3c2ncn3[C@H]2CN(Cc3cccs3)C[C@@H](CO)O2)cc(OC)c1OC`: -6.55% (inactive). As for `COc1ccc(C2CC(c3cccc(OC)c3)=NN2c2ccc(S(N)(=O)=O)cc2)cc1` (stereo not given), the max response, negative = inhibition is -4.37% (inactive). `CCc1ccccc1N(CC(=O)NCC1CCCO1)C(=O)CCC(=O)Nc1nccs1` (stereo not given): the Potency is 21.2 µM (active). On to `CC(=O)Nc1ccc(S(=O)(=O)Nc2ccc(N3CCCCC3)cc2)cc1`, for which the max response, negative = inhibition was -2.92% (inactive). Still for that read-out and setting: the same measure for `CCOC(=O)c1c(NC(=O)CN2C(=O)NC3(CCC(C)CC3)C2=O)sc(C)c1CC` (stereo not given): -5.1% (inactive). `CCN1C(=O)[C@H]2[C@@H](c3ccc(C(F)(F)F)cc3)N[C@]3(CCCN(Cc4ccc(Br)cc4)C3=O)[C@H]2C1=O`: the max response, negative = inhibition is -8.24% (inactive). As to `CN(C)c1nc(Nc2ccc(Cl)c(Cl)c2)nc(N(C)C)n1`, the Potency was 2.99 µM (active). `Cc1ccc(C(=O)Nc2c(C#N)c(C)c(C)n2Cc2ccccc2)cc1`: the max response, negative = inhibition is -3.45% (inactive). As to `CCn1c(=S)[nH]c2sc3c(c2c1=O)CCCCC3`, the Potency is 23.8 µM (active).

Consider `CC1(C(=O)NCc2ccc3c(c2)OCO3)CCN1C(=O)Cc1cccs1` (stereo not given), for which the max response, negative = inhibition is 10.1% (inactive). On the same count and under the same terms, the same measure for `Cc1ccc(CN(C)C[C@@H]2OCc3cnnn3CCCC(=O)N([C@@H](C)CO)C[C@H]2C)cc1`: -4.71% (inactive). Consider `Cc1sc(NC(=O)C2C3CCC(O3)C2C(=O)O)c(C(=O)OC(C)C)c1-c1ccc(Cl)cc1` (stereo not given), for which the Potency was 7.52 µM (active). As for `Cc1ccc(C)c(NC(=S)NNC(=S)Nc2ccc(C(C)C)cc2)c1`, the Potency was 18.9 µM (active). For the molecule `CSc1ccccc1NC(=O)CN(C)CC(=O)Nc1ccc(Cl)cc1[N+](=O)[O-]`, the max response, negative = inhibition was -4.66% (inactive). Turning to `O=C(NC1CCCC1)C1c2ccccc2OCC(=O)N1Cc1ccccc1` (stereo not given), the max response, negative = inhibition is -5.56% (inactive). On to `CCOc1ccc(-n2c(SCC(N)=O)nnc2-c2ccco2)cc1`, for which the Potency is 15 µM (active). Consider `Cc1ccc(OCc2nc(C#N)c(N3CCCC3)o2)cc1`, for which the Potency is 5.32 µM (active). On to `CCCNC(=O)c1c(Cl)cnn1-c1ccc(C)cc1`, for which the max response, negative = inhibition is -6.94% (inactive). The same measure, in the same setting: the same measure for `COc1cccc(CC(=O)OCC(=O)NCc2ccc3c(c2)OCO3)c1`: -5.11% (inactive).

For the molecule `COc1cccc(-c2cc(C(=O)N/N=C/c3ccc(OC)c(COC(C)=O)c3)c3ccccc3n2)c1`, the Potency was 29.9 µM (active).

Take `COc1ccc(CNC(=O)CCn2cccc2)cc1`: the max response, negative = inhibition was 1.6% (inactive).

For the molecule `CCCCNC(=O)C1CCC(CNS(=O)(=O)c2ccc(NC(C)=O)cc2)CC1` (stereo not given), the max response, negative = inhibition is -1.34% (inactive).

For the molecule `CCOc1ccccc1NC(=S)C(=C([O-])c1ccc2c(c1)OCCO2)[n+]1ccc(CC)cc1`, the Potency is 26.7 µM (active). With `O=C(O)CCCC(=O)N1N=C(c2ccco2)CC1c1ccco1` (stereo not given), the max response, negative = inhibition was -14% (inactive). In the case of `O=C(COC(=O)c1cccc(Cl)c1Cl)NC1CCCCCC1`, the max response, negative = inhibition was -7.54% (inactive). On to `CC(C)CCOc1ccc(C(=O)Nc2cc(S(=O)(=O)N3CCOCC3)ccc2N2CCOCC2)cc1`, for which the max response, negative = inhibition is -15.2% (inactive).

For the molecule `CCC(C)(C)NC(=O)C(c1cccc(OC)c1OC)N(CC(C)C)C(=O)CCC(=O)Nc1cc(C)on1` (stereo not given), the Potency was 10.6 µM (active). In the case of `CCOC(=O)CSc1nccc(N(C)C)c1C#N`, the max response, negative = inhibition was -3.55% (inactive). As to `CCc1nc2c(OCCc3cccc(OC)c3)cccn2c1N(C)C(=O)c1ccc(C)cc1`, the max response, negative = inhibition was -4.74% (inactive). Turning to `C=CCn1c(SCc2cccc(F)c2)nc2cc(C(=O)N3CCC(C(N)=O)CC3)ccc2c1=O`, the max response, negative = inhibition was -5.4% (inactive). `COc1cccc(/C=C(/CC(=O)Nc2ccc(N3CCOCC3)cc2)c2nc3ccccc3s2)c1`: the max response, negative = inhibition was 8.02% (inactive). In the case of `Nc1ncnc2c1ncn2[C@@H]1O[C@H](C(=O)N2CCCN(Cc3ccccc3F)CC2)[C@@H](O)[C@H]1O`, the max response, negative = inhibition is -0.717% (inactive).

For `CN(C)c1nc(NN)nc(Nc2ccc(F)cc2)n1`, the max response, negative = inhibition was 4.54% (inactive).

`O=C(/C=C/[C@H]1O[C@@H](n2cnc3c(NC(=O)c4ccccc4)ncnc32)[C@H](O)[C@@H]1O)NCc1ccccc1`: the max response, negative = inhibition is -4.8% (inactive).

With `C#CC(CCN1CCCCC1)(OC)c1ccccc1` (stereo not given), the max response, negative = inhibition was -7.33% (inactive). Turning to `C[C@H]1CN([C@@H](C)CO)C(=O)CCCn2cc(nn2)CO[C@@H]1CN(C)S(=O)(=O)c1cccs1`, the max response, negative = inhibition is -15.8% (inactive).

Regarding `CCc1nc2ccc(C(=O)N(C)Cc3ccco3)cn2c1N(C)C(=O)Cc1ccccc1`, the max response, negative = inhibition was -2.7% (inactive). As to `Cc1ccc(NC(=O)O/N=C/c2cccc([N+](=O)[O-])c2)cc1`, the max response, negative = inhibition is -16.5% (inactive). The same measure, in the same setting: the same measure for `Cc1ccc(S(=O)(=O)N2CCN(CC(=O)N/N=C/c3ccc(Br)s3)CC2)cc1`: -1.96% (inactive); for `COC(=O)C[C@@H]1C=C[C@@H](NC(=O)c2ccc3c(c2)OCO3)[C@@H](CO)O1`: -2.88% (inactive).

In the case of `OC(c1cc(Cl)cc(Cl)c1)c1ncc(-c2ccccc2C(F)(F)F)[nH]1` (stereo not given), the max response, negative = inhibition was 4.04% (inactive). Turning to `Cc1nnc(SCC(=O)Nc2cccc(N)c2)n1-c1ccccc1`, the Potency is 26.7 µM (active). Take `CC(=O)N1C[C@@H](CO)[C@@H](N(C)C(=O)c2ccco2)C[C@H]1c1ccccc1`: the max response, negative = inhibition is -12.5% (inactive).

With `CC(O)(c1cccc(F)c1)c1nc(-c2ccc3c(c2)OCO3)cs1` (stereo not given), the max response, negative = inhibition was -0.065% (inactive).

Take `COc1ccc(CNC(=O)CSc2n[nH]c(N)n2)cc1OC`: the max response, negative = inhibition was -18.3% (inactive). For `COc1ccc(CC(=O)NCc2nnc(SCC(=O)Nc3nccs3)n2C)cc1`, the max response, negative = inhibition was 3.83% (inactive). For the molecule `CCCC/C=C/c1cccc2nncn12`, the max response, negative = inhibition was 0.37% (inactive). As for `CC1Cc2[nH][nH]c(=O)c2C(C2CCCC2)O1` (stereo not given), the max response, negative = inhibition is -5.58% (inactive).

Take `Cc1cccc(CN2CCN(C3CN(Cc4ccccc4)S(=O)(=O)C3)CC2)c1` (stereo not given): the max response, negative = inhibition was 2.44% (inactive). For `Cc1cccc(C)c1NC(=O)CSc1nc2c([nH]1)c(=O)n(C)c(=O)n2C`, the max response, negative = inhibition is -5.89% (inactive).

Consider `CC(C)Sc1nnc([C@H](Cc2ccccc2)NC(=O)OC(C)(C)C)o1`, for which the Potency was 23.8 µM (active).
